Laboratory results from PubChem BioAssay (NCATS).
“And” between values parts separate entries of the source, which are not always exact repeats. Equal entries are not always repeated. Results filed as inconclusive are left out. A call without a number means that no potency is given here. The source made the active and inactive calls. Unless noted, the call rests on the fitted dose curve.

Tests used:
[1] = qHTS for Inhibitors of the Functional Ribonucleoprotein Complex (vRNP) of Lassa (LASV) Arenavirus: LASV Primary Screen - GLuc reporter signal (AID 1347082; calls by dose curve; tested in HEK293 reporter line; further: nearly all actives have a fitted effect of over 60% in size; further: potency means the concentration at half of the fitted maximal effect)
[2] = biological target: Nucleoprotein (Lymphocytic choriomeningitis virus (strain Armstrong)) (UniProt P09992); test: qHTS for Inhibitors of the Functional Ribonucleoprotein Complex (vRNP) of Lymphocytic Choriomeningitis Arenaviruses (LCMV): LCMV Primary Screen - GLuc reporter signal (AID 1347086); further: nearly all actives have a fitted effect of over 70% in size; further: potency means the concentration at half of the fitted maximal effect
Sequence of Nucleoprotein (Lymphocytic choriomeningitis virus (strain Armstrong)) (P09992 whole entry, looked up): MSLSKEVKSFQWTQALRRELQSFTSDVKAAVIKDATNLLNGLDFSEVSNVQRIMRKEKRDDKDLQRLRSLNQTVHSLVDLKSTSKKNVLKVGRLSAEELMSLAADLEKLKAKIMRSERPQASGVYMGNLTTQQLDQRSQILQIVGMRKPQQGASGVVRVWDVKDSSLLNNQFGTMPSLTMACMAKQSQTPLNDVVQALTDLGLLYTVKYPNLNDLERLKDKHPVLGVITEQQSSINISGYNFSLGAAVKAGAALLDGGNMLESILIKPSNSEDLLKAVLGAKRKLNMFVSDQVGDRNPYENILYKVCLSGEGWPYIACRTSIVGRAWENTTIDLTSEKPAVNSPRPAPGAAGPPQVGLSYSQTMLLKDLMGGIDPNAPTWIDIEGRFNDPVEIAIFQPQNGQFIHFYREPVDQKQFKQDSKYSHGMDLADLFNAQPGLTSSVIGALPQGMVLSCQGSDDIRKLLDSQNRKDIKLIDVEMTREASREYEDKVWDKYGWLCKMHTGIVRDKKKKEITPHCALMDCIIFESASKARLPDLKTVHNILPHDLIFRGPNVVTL

[3] = Cytotoxicity counterscreen for inhibitors of SARS-CoV-2 cell entry (AID 1645845); further: nearly all actives have a fitted effect of over 50% in size
Outline: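 After a 15 min room-temperature ATPLite 1step step, luminescence reflected ATP remaining in HEK293-ACE2 cells exposed to compound for 1 h plus 48 h at 37 C, with percent activity set by cell and no-cell controls.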

CRL-7250 = normal cell line; test: qHTS assay to identify novel small-molecules to repurpose for Merkel cell carcinoma treatment (AID 1296009; active means well fitted curve in the direction sought with a large enough effect; an effect the other way counts as inactive or inconclusive; further: nearly all actives have a fitted effect of over 60% in size); settings: MCC and control cell lines, CellTiter-Glo viability, 72 h; series mostly up to 92 µM
Outline: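 Viability readout: ATP luminescence (CellTiter-Glo) after 72 hr drug exposure at 37 degree celsius. Dose-response format was 8 points for NPC and 11 points for MIPE; data normalized to in-plate controls.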

[4] = qHTS for Inhibitors of the Functional Ribonucleoprotein Complex (vRNP) of Lassa (LASV) Arenavirus: Viability assay - alamar blue signal for LASV Primary Screen (AID 1347083; calls by dose curve; tested in HEK293 reporter line; further: nearly all actives have a fitted effect of over 80% in size; further: potency means the concentration at half of the fitted maximal effect)
[5] = Confirmatory qHTS for VERO E6 Cytotoxicity Assay: Counterscreen for SARS-CoV-2 CPE Assay (AID 1508605); further: nearly all actives have a fitted effect of over 60% in size
[6] = Confirmatory qHTS for activators (rescue) of SARS-CoV-2 Cytopathic Effect (CPE) (AID 1508606); further: potency means the concentration at half of the fitted maximal effect; nearly all actives have a fitted effect of over 70% in size
[7] = Primary qHTS to identify inhibitors of SARS-CoV-2 cell entry (AID 1645846); settings: activity change, negative = inhibition: at 57.1 µM (top of the series) unless noted; further: nearly all actives have a fitted effect of over 45% in size; further: potency means the concentration at half of the fitted maximal effect
Outline: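 Inhibition of spike-mediated entry was scored in human ACE2-transfected Expi293F cells. Particles were MLV-pseudotyped with Wuhan-Hu-1 S carrying a 19-aa C-terminal deletion; signal was luciferase after two days, scaled between spike PP and fusion-protein-free PP.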

[8] = qHTS for Inhibitors of the Functional Ribonucleoprotein Complex (vRNP) of Lymphocytic Choriomeningitis Arenaviruses (LCMV): Viability assay - alamar blue signal for LCMV Primary Screen (AID 1347085; calls by dose curve; tested in HEK293 reporter line; further: nearly all actives have a fitted effect of over 80% in size; further: potency means the concentration at half of the fitted maximal effect)
[9] = biological target: Bile acid receptor (Homo sapiens) (UniProt Q96RI1); test: qHTS assay for small molecule agonists of farnesoid X receptor signaling (AID 588527); settings: HEK293T FXR-UAS-bla, beta-lactamase ratio, 16 h; activation: stronger effect = higher value
Sequence of Bile acid receptor (Homo sapiens) (Q96RI1 whole entry, looked up): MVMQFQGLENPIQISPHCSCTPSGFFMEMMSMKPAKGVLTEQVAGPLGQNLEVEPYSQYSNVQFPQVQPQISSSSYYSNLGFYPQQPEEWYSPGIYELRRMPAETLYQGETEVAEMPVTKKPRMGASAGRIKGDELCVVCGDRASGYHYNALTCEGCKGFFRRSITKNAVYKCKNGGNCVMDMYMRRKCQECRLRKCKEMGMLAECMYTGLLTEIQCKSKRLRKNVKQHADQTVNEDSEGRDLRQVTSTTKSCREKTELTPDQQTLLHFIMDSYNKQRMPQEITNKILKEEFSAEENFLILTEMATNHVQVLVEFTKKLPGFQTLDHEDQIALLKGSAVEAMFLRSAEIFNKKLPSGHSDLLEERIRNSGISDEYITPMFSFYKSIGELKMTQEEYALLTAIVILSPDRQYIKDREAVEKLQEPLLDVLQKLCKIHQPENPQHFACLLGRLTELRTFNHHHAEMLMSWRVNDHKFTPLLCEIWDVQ
Outline: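 FXR-UAS-bla HEK293T cells (10% dialyzed FBS) preincubated 5-7 h at 37 C, then compounds at up to 92 uM for 16 h at 37 C. CCF4 beta-lactamase read-out after 2 h RT. Normalized to chenodeoxycholic acid (100 uM) and DMSO; Hill fit gave EC50 and efficacy.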

[10] = biological target: Alpha-galactosidase (Coffea arabica) (UniProt Q42656); test: Counterscreen for Glucocerebrosidase Inhibitors: qHTS Assay for Coffee Bean alpha-Galactosidase at pH 4.5 (AID 957; active means well fitted curve in the direction sought with a large enough effect; an effect the other way counts as inactive or inconclusive)
Sequence of Alpha-galactosidase (Coffea arabica) (Q42656 whole entry, looked up): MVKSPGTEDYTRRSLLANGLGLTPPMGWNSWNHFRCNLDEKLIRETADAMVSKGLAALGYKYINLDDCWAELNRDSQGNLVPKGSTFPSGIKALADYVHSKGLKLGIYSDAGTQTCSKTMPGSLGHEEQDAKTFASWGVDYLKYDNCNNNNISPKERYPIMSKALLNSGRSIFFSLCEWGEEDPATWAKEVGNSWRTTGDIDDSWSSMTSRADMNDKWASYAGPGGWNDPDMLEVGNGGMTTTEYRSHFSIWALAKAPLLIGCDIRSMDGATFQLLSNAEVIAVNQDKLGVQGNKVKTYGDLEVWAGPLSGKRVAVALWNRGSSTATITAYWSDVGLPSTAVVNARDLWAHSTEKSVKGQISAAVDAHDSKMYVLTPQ
Outline: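 Fluorogenic qHTS at pH 4.5 (citrate buffer with Tween-20): 2 nM enzyme, 80 uM 4-MU-alpha-galactoside substrate, compound titrated 0.7 nM to 77 uM, 20 min room temperature. Glycine/NaOH stop; 4-MU read Ex 365/Em 440; Hill-equation AC50 against no-enzyme and enzyme controls.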

[11] = biological target: Alpha-galactosidase (Coffea arabica) (UniProt Q42656); test: Counterscreen for Glucocerebrosidase Inhibitors: qHTS Assay for Coffee Bean alpha-Galactosidase at pH 5.9 (AID 998; active means well fitted curve in the direction sought with a large enough effect; an effect the other way counts as inactive or inconclusive)
Outline: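 In 50 mM citric acid pH 5.9 with 0.005% Tween-20, coffee bean enzyme hydrolyses 80 uM 4-MU alpha-D-galactopyranoside over 20 min at RT. Activity is normalized to controls; AC50 comes from Hill-modelled concentration-response data.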

[12] = qHTS profiling of the MIPE4 collection as inhibitors of Plasmodium falciparum (3D7) proliferation (AID 743344; call rule not given here); settings: P. falciparum 3D7 in erythrocytes, SYBR Green DNA fluorescence, 72 h; at 28.5 µM (top of the series) unless noted
Outline: (§1)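 Parasite DNA was quantified by SYBR Green I fluorescence (ex 485, em 535 nm) after overnight lysis in saponin/Triton buffer at room temperature. Cultures at 0.3% parasitemia and 2.5% hematocrit were first exposed to compound for 72 h at 37 C; signals were normalised to artemisinin (0.29 uM) and vehicle wells.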

[13] = qHTS profiling of the MIPE4 collection as inhibitors of Plasmodium falciparum (DD2) proliferation (AID 743345; call rule not given here); settings: P. falciparum Dd2 in erythrocytes, SYBR Green DNA, 72 h; at 28.5 µM (top of the series) unless noted
Outline: as §1

[14] = qHTS profiling of the MIPE4 collection as inhibitors of Plasmodium falciparum (HB3) proliferation (AID 743347; call rule not given here); settings: P. falciparum HB3 in erythrocytes, SYBR Green DNA, 72 h; at 28.5 µM (top of the series) unless noted
Outline: as §1

COc1ccc(-c2cc(=O)c3c(O)cc(O)cc3o2)cc1O
Potency [1]: 24.3 µM (active) | Potency [2]: 24.3 µM (active) | Potency [3]: inactive | Potency (CRL-7250): inactive

COc1cccc([C@@H](C)NCCCc2ccccc2Cl)c1
Potency [1]: inactive | Potency [4]: inactive | Potency [2]: inactive | Potency [5]: inactive | Potency [6]: 10 µM (active) | Potency [3]: inactive | Potency [7]: 22.4 µM (active) | Potency (CRL-7250): inactive

COC(=O)[C@H](CCCN=C(N)N)NS(=O)(=O)c1ccc(C)cc1
Potency [1]: inactive | Potency [8]: 17.2 µM (active) | Potency [3]: inactive | activity change, negative = inhibition [7]: -0.183% | Potency (CRL-7250): inactive

CS(=O)(=O)c1ccc(-c2cnc(N)c(C(=O)Nc3ccccc3)n2)cc1
Potency [1]: inactive | Potency [2]: inactive | Potency [3]: inactive | activity change, negative = inhibition [7]: -1.17% | Potency (CRL-7250): inactive

Nc1ncnc2c1c(-c1cccc(OCc3ccccc3)c1)cn2C1CC(CN2CCC2)C1 (configuration not stated)
Potency [1]: inactive | Potency [4]: inactive | Potency [2]: inactive | Potency [3]: inactive | Potency (CRL-7250): inactive

O=c1c(O)c(-c2ccc(O)cc2)oc2cc(O)cc(O)c12
activation [9]: 0.454% (inactive) and 2.54% (inactive) | Potency [1]: inactive | Potency [4]: inactive | Potency [2]: inactive | Potency [3]: inactive | Potency [7]: inactive | Potency (CRL-7250): inactive

O=C(O)c1ccc(Nc2ncc3c(n2)-c2ccc(Cl)cc2C(c2c(F)cccc2F)=NC3)cc1
Potency [1]: inactive | Potency [4]: 10.9 µM (active) | Potency [2]: inactive | Potency [3]: inactive | Potency (CRL-7250): inactive

C[C@@H]1CN(Cc2ccc(F)cc2)[C@@H](C)CN1C(=O)c1cc2c(C(=O)C(=O)N(C)C)cn(C)c2cc1Cl
Potency [1]: inactive | Potency [2]: 30.6 µM (active) | activity change, negative = inhibition [7]: -24.1% | Potency (CRL-7250): inactive

Nc1ccc(C(=O)Nc2cccc(-c3nc(N4CCOCC4)c4oc5ncccc5c4n3)c2)cn1
Potency [1]: inactive | Potency [4]: 1.22 µM (active) | Potency [8]: 0.968 µM (active) | Potency [7]: 0.891 µM (active) | Potency (CRL-7250): inactive

CCOc1ccccc1OCCNC(C)Cc1ccc(OC)c(S(N)(=O)=O)c1 (configuration not stated)
Potency [1]: inactive | Potency [4]: inactive | Potency [2]: inactive | Potency (CRL-7250): inactive

CCC[C@@H](NC(=O)[C@@H]1[C@H]2CCC[C@@H]2CN1C(=O)[C@@H](NC(=O)[C@@H](NC(=O)c1cnccn1)C1CCCCC1)C(C)(C)C)C(=O)C(=O)NC1CC1
Potency [1]: inactive | Potency [4]: inactive | Potency [2]: inactive | Potency (CRL-7250): inactive

CN(C)CC[C@H](c1ccc(Cl)cc1)c1ccccn1
outcome [10]: inactive | outcome [11]: inactive | Potency [1]: inactive | Potency [8]: inactive | Potency [2]: inactive | Potency (CRL-7250): inactive

O=C1NC(=O)C(=Cc2cccc(C(F)(F)F)c2)S1
Potency [4]: 13.7 µM (active) | Potency (CRL-7250): inactive

O=C(O)C(=O)Nc1cccc(C2=NN=N[N]2)c1
parasite growth, % of DMSO control [12]: 82.2% | parasite growth remaining, % of DMSO control (lower = more inhibition) [13]: 99.9% | growth, % of control [14]: 97.2% | Potency [1]: inactive | Potency [4]: inactive | Potency [8]: inactive | Potency [2]: inactive | Potency (CRL-7250): inactive
